Among the test systems are NCI-H23 lung; NCI-H226 lung; NCI-H322M lung; HOP-62 NSCLC; NCI-H460 lung; HOP-92 NSCLC; NCI-H522 lung; A549/ATCC NSCLC; 786-0 renal; COLO 205 colon; DU-145 prostate; K-562 leukemia; MALME-3M melanoma; MDA-MB-231 breast; RXF 393 renal; SF-268 CNS; SF-295 CNS; SF-539 CNS; UACC-257 melanoma; M14 melanoma.
Test in all cases: NCI-60 one-dose screen, 48 h (100 = growth as untreated, 0 = no growth, -100 = all killed)
Common to all, as to conditions: 10 µM unless noted

Structures are written as SMILES. “And” between values parts separate entries of the source, which are not always exact repeats. Equal values may be shown once. About 83,000 compounds went through this panel and 20% of them were active in at least one assay; those are over-represented in the sample as a whole.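 Assay: single dose, 48 h. Readout: percent growth (0 = no net growth; negative = cell death). Active: <10.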 The source made the active and inactive calls.

As to `N#Cc1ccc([N+](=O)[O-])o1`, the growth in the assay on NCI-H23 lung was 112% (inactive); in the assay on NCI-H226 lung, 94.1% (inactive); with NCI-H322M lung it was 106% (inactive); in the assay on HOP-62 NSCLC it was 96.7% (inactive); in the assay on NCI-H460 lung, 107% (inactive); in the assay with HOP-92 NSCLC, 93.1% (inactive). In addition, the growth is 77.1% (inactive) in the assay with NCI-H522 lung; 75.7% (inactive) in the assay on A549/ATCC NSCLC; 102% (inactive) with 786-0 renal; 104% (inactive) in the assay on COLO 205 colon; 111% (inactive) in the assay on DU-145 prostate; 105% (inactive) in the assay with K-562 leukemia. For the same compound, the growth in the assay on MALME-3M melanoma was 118% (inactive); in the assay on MDA-MB-231 breast, 105% (inactive); with RXF 393 renal, 113% (inactive); in the assay on SF-268 CNS, 103% (inactive); in the assay with SF-295 CNS it was 99.6% (inactive); with SF-539 CNS, 101% (inactive). The growth is 79.7% (inactive) with UACC-257 melanoma and 97.9% (inactive) with M14 melanoma.
On to `CCN1/C(=C\c2cc[n+](CC)c3ccccc23)C=Cc2ccccc21`, for which the growth in the assay on NCI-H23 lung is 12.7% (inactive); in the assay with NCI-H226 lung it was 19.6% (inactive); with NCI-H322M lung, 25.4% (inactive); with HOP-62 NSCLC, 18.7% (inactive); with NCI-H460 lung, -32.8% (active); with HOP-92 NSCLC, -21.9% (active). Besides, the growth is 12.4% (inactive) in the assay with NCI-H522 lung; 18.9% (inactive) in the assay with A549/ATCC NSCLC; 25% (inactive) in the assay with 786-0 renal; -35.2% (active) in the assay with COLO 205 colon; 22.9% (inactive) in the assay with DU-145 prostate; 16.4% (inactive) in the assay on K-562 leukemia. Moreover, the growth with MALME-3M melanoma was 1.55% (active); with MDA-MB-231 breast it was 3.42% (active); in the assay with RXF 393 renal it was 16.4% (inactive); with SF-268 CNS, 26.3% (inactive); in the assay with SF-295 CNS it was 0.16% (active); in the assay with SF-539 CNS, 7.56% (active). For the same compound, the growth is -1.1% (active) in the assay on UACC-257 melanoma and 10.5% (inactive) with M14 melanoma.
`CN(C)C(=O)SC1=C(c2c(Cl)cccc2Cl)C(=O)c2ccccc21`: the growth with NCI-H23 lung is 70.6% (inactive); in the assay with NCI-H226 lung it was 111% (inactive); in the assay with NCI-H322M lung, 98.3% (inactive); in the assay with HOP-62 NSCLC, 92.2% (inactive); in the assay on NCI-H460 lung, 98.7% (inactive); in the assay on HOP-92 NSCLC it was 3.58% (active). Besides, the growth was -74.3% (active) with NCI-H522 lung; 110% (inactive) in the assay with A549/ATCC NSCLC; 71.5% (inactive) in the assay with 786-0 renal; -81.8% (active) in the assay on COLO 205 colon; -8.29% (active) in the assay on DU-145 prostate; -8.92% (active) in the assay with K-562 leukemia. For the same compound, the growth is -69.7% (active) with MALME-3M melanoma; 80.6% (inactive) with MDA-MB-231 breast; -27.5% (active) in the assay with RXF 393 renal; 13.3% (inactive) in the assay with SF-268 CNS; 103% (inactive) in the assay on SF-295 CNS; 91.1% (inactive) with SF-539 CNS. Further, the figures for the growth in the assay with UACC-257 melanoma and with M14 melanoma were 48.8% (inactive) and 23.2% (inactive), respectively.
Regarding `O=C(/C=C\c1cc(Br)ccc1O)/C=C/c1cc(Br)ccc1O`, the growth in the assay with NCI-H23 lung is -11.9% (active); with NCI-H226 lung it was -64.8% (active); in the assay on NCI-H322M lung, 6.71% (active); in the assay on HOP-62 NSCLC, -57.3% (active); in the assay on NCI-H460 lung, -34.9% (active); with NCI-H522 lung, -62.9% (active). Moreover, the growth in the assay on A549/ATCC NSCLC is -8.66% (active); in the assay on 786-0 renal, -68% (active); with COLO 205 colon it was -70.6% (active); in the assay on DU-145 prostate, 2.79% (active); with K-562 leukemia it was 5.64% (active); in the assay with MALME-3M melanoma, -5.41% (active). Also, the growth in the assay on MDA-MB-231 breast was 0.442% (active); in the assay with RXF 393 renal it was -49.4% (active); in the assay on SF-268 CNS it was -17.9% (active); in the assay with SF-295 CNS, -1.61% (active); in the assay on SF-539 CNS, -49.1% (active); in the assay with UACC-257 melanoma it was -16.7% (active). In the assay with M14 melanoma, the growth was -51.7% (active).
Consider `COc1cc(/C=C/C(C)=O)ccc1O`, for which the growth in the assay on NCI-H23 lung was 96.6% (inactive) and 94.1% (inactive); with NCI-H226 lung it was 95.3% (inactive) and 111% (inactive); with NCI-H322M lung it was 88.4% (inactive) and 115% (inactive); with HOP-62 NSCLC it was 94.2% (inactive) and 111% (inactive); in the assay on NCI-H460 lung, 102% (inactive) and 110% (inactive); with HOP-92 NSCLC it was 73.3% (inactive). The growth in the assay with A549/ATCC NSCLC was 98.1% (inactive) and 100% (inactive); in the assay on 786-0 renal, 121% (inactive) and 114% (inactive); with COLO 205 colon it was 97.5% (inactive) and 120% (inactive); in the assay with DU-145 prostate it was 105% (inactive) and 101% (inactive); with K-562 leukemia it was 105% (inactive) and 98.2% (inactive); in the assay with MALME-3M melanoma it was 90.6% (inactive) and 137% (inactive). Further, the growth is 96.4% (inactive) and 111% (inactive) in the assay with MDA-MB-231 breast; 100% (inactive) and 121% (inactive) in the assay on RXF 393 renal; 90.3% (inactive) and 99% (inactive) in the assay on SF-268 CNS; 107% (inactive) and 114% (inactive) in the assay on SF-295 CNS; 86.1% (inactive) and 93.9% (inactive) with SF-539 CNS; 106% (inactive) and 109% (inactive) in the assay with UACC-257 melanoma. In the assay with M14 melanoma, the growth was 99.7% (inactive) and 101% (inactive).
Take `Nc1ncnc2c1ncn2C1OC(CO)C(O)C1O` (stereo unspecified): the growth in the assay on NCI-H23 lung was 111% (inactive) and 93.6% (inactive) and 103% (inactive); with NCI-H226 lung, 105% (inactive) and 82.7% (inactive) and 103% (inactive); with NCI-H322M lung it was 114% (inactive) and 60.9% (inactive) and 111% (inactive); in the assay with HOP-62 NSCLC, 120% (inactive) and 93.4% (inactive) and 95% (inactive); in the assay with NCI-H460 lung, 113% (inactive) and 43.4% (inactive) and 103% (inactive); in the assay on HOP-92 NSCLC, 93.4% (inactive) and 100% (inactive) and 89.5% (inactive). The growth was 106% (inactive) and -20.2% (active) and 110% (inactive) in the assay with NCI-H522 lung; 106% (inactive) and 97.7% (inactive) in the assay with A549/ATCC NSCLC; 104% (inactive) and 73.7% (inactive) and 100% (inactive) in the assay with 786-0 renal; 116% (inactive) and 47.5% (inactive) and 106% (inactive) in the assay on DU-145 prostate; 93.5% (inactive) and 26.1% (inactive) and 116% (inactive) in the assay with K-562 leukemia; 147% (inactive) and 107% (inactive) and 128% (inactive) in the assay with MALME-3M melanoma. The growth in the assay with MDA-MB-231 breast is 122% (inactive) and 52.5% (inactive) and 113% (inactive); in the assay with RXF 393 renal, 115% (inactive) and 103% (inactive); in the assay with SF-268 CNS, 106% (inactive) and 121% (inactive) and 102% (inactive); in the assay with SF-295 CNS, 105% (inactive) and 104% (inactive) and 100% (inactive); in the assay on SF-539 CNS, 109% (inactive) and 98% (inactive) and 91.5% (inactive); in the assay with UACC-257 melanoma, 84.9% (inactive) and 124% (inactive) and 105% (inactive). Further, the growth in the assay on M14 melanoma is 111% (inactive) and 115% (inactive).
Take `Oc1ccc(/C=N/NC(=S)Nc2ccccc2)nc1`: the growth with NCI-H23 lung is 14.9% (inactive); in the assay with NCI-H226 lung it was 5.69% (active); in the assay with NCI-H322M lung, 21.2% (inactive); in the assay on HOP-62 NSCLC, 12.2% (inactive); in the assay with NCI-H460 lung, 2.79% (active); in the assay with HOP-92 NSCLC it was -0.553% (active). Moreover, the growth is -14.2% (active) in the assay on NCI-H522 lung; 11.5% (inactive) with A549/ATCC NSCLC; -21% (active) in the assay on 786-0 renal; 12.3% (inactive) with DU-145 prostate; 14.1% (inactive) in the assay on K-562 leukemia; 14.4% (inactive) in the assay with MALME-3M melanoma. For the same compound, the growth in the assay on MDA-MB-231 breast was 49.3% (inactive); in the assay with RXF 393 renal it was 3.06% (active); in the assay with SF-268 CNS, 18.7% (inactive); with SF-295 CNS it was 25.3% (inactive); in the assay with SF-539 CNS it was 1.01% (active); in the assay on UACC-257 melanoma, 4.98% (active). In addition, the growth in the assay on M14 melanoma is -34.8% (active).

Values taken from PubChem BioAssay (NCI).
